Source: the supplement of paper PMC8975748
Structures can show the parent of a compound that is named as a salt.

Each compound was assayed on Saccharomyces cerevisiae BY4741 SeMeCo community (assay: z-score of subpopulation abundance vs DMSO median, subpopulation auxotrophic for LM; higher = larger share of this subpopulation than in DMSO controls). Settings: 10 µM; 24 h; SM minimal medium; subpopulation (auxotrophy): LM.
Protocol: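 Fluorescent four-plasmid SeMeCo (self-establishing metabolically cooperating S. cerevisiae BY4741 community; plasmids pH-mRuby2, pL-mWasabi, pU-eCFP, pM-TagRFP657) was grown 24 h in minimal SM medium with each Selleck FDA-approved drug at 10 µM in 384-well plates. Cells were fixed and imaged by high-content confocal microscopy. For each auxotrophic subpopulation (and the prototroph), a z-score gives the deviation from the DMSO vehicle-control population median.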
With `CN(C)[C@@H]1C(=O)C(C(N)=O)=C(O)[C@@]2(O)C(=O)C3=C(O)c4c(O)cccc4[C@@](C)(O)[C@H]3[C@H](O)[C@@H]12` [Oxytetracycline (Terramycin)] the “z-score of subpopulation abundance” value was -0.04. In the case of `COc1ccc(C(CN(C)C)C2(O)CCCCC2)cc1` (centres undefined) [Venlafaxine HCl], the “z-score of subpopulation abundance” value is reported as 0.27. In the case of `O=c1[nH]c2ccccc2n1CCCN1CCC(n2c(=O)[nH]c3cc(Cl)ccc32)CC1` [Domperidone], the “z-score of subpopulation abundance” value is reported as -0.04. `NC(=O)CN1CCCC1=O` [Piracetam] was tested, and the “z-score of subpopulation abundance” value was 1.96. `CN[C@@H]1[C@@H](O)[C@@H](O[C@@H]2[C@@H](O)[C@H](O[C@H]3O[C@H]([C@@H](C)O)[C@@H](O)[C@H](O)[C@H]3N)[C@@H](N)C[C@H]2N)OC[C@]1(C)O` [Geneticin (G418 Sulfate)] was tested, and the “z-score of subpopulation abundance” value was 0.61. With `CCOC(=O)Nc1ccc(NCc2ccc(F)cc2)cc1N` [Retigabine 2HCl] the “z-score of subpopulation abundance” value was 0.17. `CN1C(=O)COc2c(C(=O)NC3CN4CCC3CC4)cc(Cl)cc21` (centres undefined) [Azasetron HCl] was tested, and the “z-score of subpopulation abundance” value was 1.69. For `CN1[C@@H]2C[C@@H](OC(=O)[C@H](CO)c3ccccc3)C[C@H]1[C@@H]1O[C@@H]12` [Scopolamine HBr trihydrate], the “z-score of subpopulation abundance” value was -0.12. For `COc1ccc(C=O)cc1` [p-Anisaldehyde], the “z-score of subpopulation abundance” value was -0.17. With `C[C@H]1O[C@H](O[C@H]2[C@H](O)[C@@H](O)[C@@H](O)[C@H](O)[C@@H]2O)[C@@H](N)C[C@@H]1NC(=N)C(=O)O` [Kasugamycin hydrochloride] the “z-score of subpopulation abundance” value was 0.45. With `CC[C@@]1(O)C(=O)OCc2c1cc1n(c2=O)Cc2cc3ccccc3nc2-1` [Camptothecin] the “z-score of subpopulation abundance” value was -0.25. With `COc1ccc2[nH]cc(CCN)c2c1` [5-Methoxytryptamine] the “z-score of subpopulation abundance” value was 0.28. In the case of `COc1ccc(C(CN(C)C)C2(O)CCCCC2)cc1` (centres undefined) [Venlafaxine], the “z-score of subpopulation abundance” value is reported as -0.51. In the case of `O=c1cccc2n1C[C@@H]1CNC[C@H]2C1` [Cytisine], the “z-score of subpopulation abundance” value is reported as -0.02. With `COC(=O)C1=CCCN(C)C1` [Arecoline HBr] the “z-score of subpopulation abundance” value was 0.61. With `CC[N+](C)(CC)CCOC(=O)C(O)(c1ccccc1)c1ccccc1` [Methylbenactyzine Bromide] the “z-score of subpopulation abundance” value was -0.89. For `C[CH2][Hg][S]c1ccccc1C(=O)[O-].[Na+]` [Thimerosal], the “z-score of subpopulation abundance” value was 13.9. `C[N+]1(C)[C@@H]2C[C@@H](OC(=O)[C@H](CO)c3ccccc3)C[C@H]1[C@@H]1O[C@@H]12` [Methscopolamine] was tested, and the “z-score of subpopulation abundance” value was -0.56. In the case of `CN(C)[C@@H]1C(=O)C(C(N)=O)=C(O)[C@@]2(O)C(=O)C3=C(O)c4c(O)ccc(Cl)c4[C@@](C)(O)[C@H]3C[C@@H]12` [Chlortetracycline HCl], the “z-score of subpopulation abundance” value is reported as -0.46. `CNC1CC(N)C(O)C(OC2OC(CO)C(O)C3OC4(OC(C(N)CO)C(O)C(O)C4O)OC23)C1O` (centres undefined) [Hygromycin B] was tested, and the “z-score of subpopulation abundance” value was -0.12. `CC[C@H]1CN2CC[C@]3(C(=O)Nc4ccccc43)[C@@H]2C[C@@H]1/C(=C\OC)C(=O)OC` [Rhynchophylline] was tested, and the “z-score of subpopulation abundance” value was -0.11. With `CCN1CC2(OC(=O)c3ccccc3NC(C)=O)CCC(OC)C34C1C(CC23)C1(O)CC(OC)C2CC4C1(O)C2OC` (centres undefined) [Lappaconitine] the “z-score of subpopulation abundance” value was -0.33. For `N[C@@H]1C[C@H]1c1ccccc1` [Tranylcypromine (2-PCPA) HCl], the “z-score of subpopulation abundance” value was -0.94. For `Cc1cc(O)ccc1Cl` [Chlorocresol], the “z-score of subpopulation abundance” value was -0.37. With `CC[C@H]1[C@@H]2C[C@H]3[C@@H]4N(C)c5ccccc5[C@]45C[C@@H]([C@@H]2[C@H]5O)N3[C@@H]1O` [Ajmaline] the “z-score of subpopulation abundance” value was -0.31. `CN1[C@@H]2CC[C@H]1C[C@@H](OC(=O)C(CO)c1ccccc1)C2` (some centres undefined) [Atropine sulfate monohydrate] was tested, and the “z-score of subpopulation abundance” value was -0.12. In the case of `C[C@@H]1O[C@@H](O[C@H]2C[C@@H](O)[C@]3(CO)[C@H]4[C@H](O)C[C@]5(C)[C@@H](C6=CC(=O)OC6)CC[C@]5(O)[C@@H]4CC[C@]3(O)C2)[C@H](O)[C@H](O)[C@H]1O` [Ouabain], the “z-score of subpopulation abundance” value is reported as -0.83. With `COc1ccc2c3c([nH]c2c1)C(C)=NCC3` [Harmaline] the “z-score of subpopulation abundance” value was 4.83. With `CCN(C)C(=O)Oc1cccc([C@H](C)N(C)C)c1` [Rivastigmine Tartrate] the “z-score of subpopulation abundance” value was 0. In the case of `C#C[C@]1(O)C=C[C@H]2[C@@H]3CCC4=CC(=O)CC[C@@H]4[C@H]3CC[C@@]21CC` [Gestodene], the “z-score of subpopulation abundance” value is reported as 0.29. `CC(C)(O)C(Cl)(Cl)Cl` [Chlorobutanol] was tested, and the “z-score of subpopulation abundance” value was 0.13. For `Nc1nc(N)nc(NC2CC2)n1` [Cyromazine], the “z-score of subpopulation abundance” value was 0.84. With `CN1[C@@H]2C[C@@H](OC(=O)[C@H](CO)c3ccccc3)C[C@H]1[C@@H]1O[C@@H]12` [Scopolamine HBr] the “z-score of subpopulation abundance” value was -0.51. With `C[N+](C)(C)CCCCCCCCCC[N+](C)(C)C` [Decamethonium Bromide] the “z-score of subpopulation abundance” value was -0.15.
